The entries come from a sample that favours hits as a whole.
hDAT+cocaine: human DAT dopamine uptake with cocaine, either direction; LLC-PK1 hDAT cells, [14C]-dopamine uptake with cocaine IC80; actives deviate in either direction; B-score at 10 µM; actives 1.3% (n = 110,000);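 active means Z score or B-score, a plate-position-corrected score, falls beyond the plate's 99.7% confidence bounds, in either direction; inactive means both scores lie inside the 99.7% bounds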;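 further: scored against the spread of the other compound wells on the same plate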
Target sequence (Q01959 whole entry, looked up): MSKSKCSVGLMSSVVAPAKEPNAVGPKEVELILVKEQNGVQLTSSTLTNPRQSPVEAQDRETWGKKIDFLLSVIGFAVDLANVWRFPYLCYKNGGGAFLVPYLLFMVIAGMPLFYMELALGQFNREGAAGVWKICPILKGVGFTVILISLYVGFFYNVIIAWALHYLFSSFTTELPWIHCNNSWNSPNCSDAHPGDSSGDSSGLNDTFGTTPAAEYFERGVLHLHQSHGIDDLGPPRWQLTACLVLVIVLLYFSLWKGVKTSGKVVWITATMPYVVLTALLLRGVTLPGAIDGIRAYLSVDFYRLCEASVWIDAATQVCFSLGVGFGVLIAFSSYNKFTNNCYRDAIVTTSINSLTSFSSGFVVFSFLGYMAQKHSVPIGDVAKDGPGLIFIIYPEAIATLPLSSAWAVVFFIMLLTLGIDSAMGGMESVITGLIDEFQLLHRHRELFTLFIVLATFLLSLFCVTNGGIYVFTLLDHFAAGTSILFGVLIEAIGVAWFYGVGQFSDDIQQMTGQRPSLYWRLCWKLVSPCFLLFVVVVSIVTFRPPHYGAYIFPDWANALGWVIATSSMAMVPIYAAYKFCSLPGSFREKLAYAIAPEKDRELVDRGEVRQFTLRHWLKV
D1 allo mod: D1 dopamine receptor (human) allosteric modulation. P21728. HEK293 D1, CRE-luciferase, dopamine EC30 potentiation; actives deviate in either direction. B-score at 10 µM. actives 5.9% (n = 58,000). AID 641;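 active means luminescence count or its row- and column-corrected plate score outside the 99.7% band of the plate's sample wells, on either side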
EphB4 ephrin blk: antagonists of human EphB4-ephrin-B2 interaction. AID 720. EphB4 LBD / TNYL-RAW-Alexa532 peptide, fluorescence polarization. actives 0.15% (n = 97,000). P54760. inhibition, % at 7 µM;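 active means inhibition above the screen-wide mean inhibition plus 3 SD, cut at about 15% in these data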;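 further: 0% = DMSO wells and 100% = excess unlabeled TNYL-RAW peptide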
D1 PAM confirm: confirmation of human D1 dopamine receptor allosteric modulators; shares compounds with D1 allo mod; HEK293 D1 CRE-luciferase, dopamine EC30 potentiation; active compounds read high; luminescence at 10 µM; actives 88% (n = 2,200);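 active means luminescence in either of two replicates above the same-plate mean plus 3 SD of the low-dose dopamine control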
D1 no dopamine: secondary test of D1 modulators: activity without dopamine; AID 646; luminescence at 10 µM; HEK293 D1 CRE-luciferase, luminescence, no dopamine; active compounds read high; actives 0.8% (n = 1,900); shares compounds with D1 allo mod; in the data active means luminescence above about 3900
Isoprot counter: isoproterenol response counter-screen activity for D1 modulators. shares compounds with D1 allo mod. HEK293 D1 CRE-luciferase, isoproterenol EC30 counter-screen. calls only at 10 µM. actives 63% (n = 2,200);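 active means luminescence in either replicate above plate mean of wells with a partly effective reference agonist dose plus 3 SD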;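 further: isoproterenol raises cAMP through native beta-adrenoceptor Gs so signal bypasses D1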
* marks the source's active call; other numbers are inactive results; i = inactive; . = not tested or not shown; + = active, no number.

SMILES	hDAT+cocaine	D1 allo mod	EphB4 ephrin blk	D1 PAM confirm	D1 no dopamine	Isoprot counter
COCCCNc1oc(-c2ccccc2F)nc1C#N	-0.28	5.8*	-4	11980*	1596	+
Clc1ccc(CON/C=N/c2ncnc3sccc23)cc1	0.25	.	1	.	.	.
CCOc1ccc(N2C(=O)CN=C2Nc2ccccc2F)cc1	1.4	.	6	.	.	.
Cc1cc(C)nc(SCC(=O)Nc2ncc3c(n2)CC(C)(C)CC3=O)n1	1.4	5.3*	9	7004*	1576	i
CCOC(=O)n1c(=O)oc2cc(S(=O)(=O)N3CCCCC3)ccc21	1	-0.039	7	.	.	.
CSc1nnc2c3cc(C)ccc3n(Cc3ccccc3)c2n1	0.46	8.9*	.	14436*	1372	+
COC(=O)C[C@H]1c2cc(C(F)(F)F)ccc2S(=O)(=O)N1C(C)(C)C	-0.66	.	.	.	.	.
CC1(C)OC(=O)C(=NNc2ccc(Cl)cc2)C(=O)O1	-1.1	.	6	.	.	.
COc1ccc(N2CCN(CCCNC(=O)Nc3ccccc3)CC2)cc1	0.12	.	9	.	.	.
CC(C)OC(=O)CCC1(C(=O)O)CCC(=O)NC1 (stereo unspecified)	0.21	-0.16	0	.	.	.
Oc1ccccc1-c1cc(-c2ccccc2Cl)[nH]n1	0.88	-0.57	-4	.	.	.
O=C(COC(=O)C1CCN(C(=O)c2ccc(Cl)cc2)CC1)c1ccco1	-0.14	0.36	-1	.	.	.
N/C(=N/O)c1nc(N2CCCCC2)nc(N2CCCCC2)n1	1.7	5.2*	3	18416*	1644	+
CCCC(=O)c1c[nH]c(C(=O)NCCCN2CCOCC2)c1	0.029	.	-2	.	.	.
FC(F)(F)c1nnc2ccc(N3CCCCCC3)nn12	0.19	3.5*	-10	8220*	1432	+
COc1ccc(-c2csc(C)n2)cc1OC	1.3	.	6	.	.	.
COc1ccccc1C(=O)Nc1c2c(nn1-c1cccc(C)c1C)CS(=O)(=O)C2	-1.3	6.6*	-9	14916*	1716	+
CCC(C(=O)NC1CCCC1)N(C(=O)Cn1nnc(-c2ccc(OC)c(OC)c2)n1)C1CCCCC1 (stereo unspecified)	1.7	6.8*	-8	9072*	1456	+
CCCn1c(SCC(=O)Nc2sc(C)c(C)c2C(=O)OCC)nc2c1c(=O)n(C)c(=O)n2C	0.3	6.5*	7	8860*	1644	i
O=c1nc2ccccc2c2n1CC(CN1CCN(c3ccccc3F)CC1)N2 (stereo unspecified)	0.057	.	-1	.	.	.
Cc1cc2n(n1)C(c1ccsc1)Nc1ccccc1-2 (stereo unspecified)	0.015	14*	-9	15520*	.	+
NC(=O)CC(NSc1ccccc1[N+](=O)[O-])C(=O)O (stereo unspecified)	-1.9	.	.	.	.	.
Cc1nc2c(cc(Oc3ccc(S(=O)(=O)N4CCOCC4)cn3)c3ccsc32)s1	0.81	8.5*	-2	12244*	1860	+
N#CCC(CNc1ncc(C(F)(F)F)cc1Cl)OC(=O)c1ccc(Cl)cc1Cl (stereo unspecified)	-0.1	.	-2	.	.	.
COC(=O)c1ccccc1NC(=O)COc1ccc(S(=O)(=O)N2CCCC2)cc1C	0.81	3.2*	0	5776*	1512	i
SMILES	hDAT+cocaine	D1 allo mod	EphB4 ephrin blk	D1 PAM confirm	D1 no dopamine	Isoprot counter
COc1ccccc1NC(=O)CC1COc2ccccc2O1 (stereo unspecified)	-0.37	.	3	.	.	.
Nc1ccc(N2CCN(C(=O)c3cccs3)CC2)cc1	0.27	.	0	.	.	.
CCOC(=O)CC(=O)CSc1nc2ccccc2c(=O)n1-c1ccc(C(=O)NCCOC)cc1	-0.26	.	-5	.	.	.
CCCCCCN(C(=O)CCCCCN1C(=O)NC(c2ccc(C3CCCCC3)cc2)C(C(=O)OCc2ccccc2)=C1C)C(C(=O)NCCCC)c1ccc(OCC(=O)OC)c(C(=O)OC)c1 (stereo unspecified)	0.48	.	.	.	.	.
O=C(O)c1ccc2c3c(ncnc13)-c1ccccc1C2=O	.	-0.34	.	.	.	.
CC1(C)CC(=O)C2=C(C1)OC(N)=C(C#N)C2C#Cc1ccccc1 (stereo unspecified)	0.45	1.2	8	.	.	.
O=C(CCC1CCCC1)N[C@@H](Cc1ccc(O)cc1)C(=O)O	0.44	.	.	.	.	.
c1ccc(-c2csc3nnc(SCc4ccc5c(c4)OCO5)n23)cc1	-0.35	6.8*	-9	16212*	2144	+
Cc1c(C(=O)NCc2cccnc2)oc2ccc(S(=O)(=O)N3CCCCC3)cc12	0.3	-0.45	-1	.	.	.
CC(=O)Nc1ccc(S(=O)(=O)N(C2=NCC(C)S2)c2ccccc2)cc1 (stereo unspecified)	0.5	19*	-4	5700	1632	i
CCOC(=O)CN1C(=O)C(Sc2n[nH]c(-c3ccccc3)n2)CCc2ccccc21 (stereo unspecified)	2.1	.	4	.	.	.
COc1cc(OC)nc(Oc2ccccc2C(=O)Oc2ccc(F)cc2Cl)n1	-0.15	.	8	.	.	.
Cn1nnnc1SCC(=O)N1CCN(c2cccc(Cl)c2)CC1	-0.18	-0.76	1	.	.	.
CCOC(=O)c1c(C)oc2c1c(C(c1cccnc1)N1CCOCC1)c(O)c1ccccc12 (stereo unspecified)	1.2	.	2	.	.	.
CCOC(=O)NCc1ccc(S(=O)(=O)Nc2c(C)cccc2C)cc1	0.19	.	0	.	.	.
Oc1ccc2ccccc2c1C=Nc1ccccc1-c1nc2ccccc2[nH]1	1.1	.	0	.	.	.
N#Cc1cc2c(nc1SCc1cccc(Cl)c1)CCCCC2	0.0097	.	-2	.	.	.
CCCOC(=O)C1=C(C)NC2=C(C(=O)CCC2)C1c1cccc(OC)c1OC (stereo unspecified)	0.69	0.0063	-1	.	.	.
CCOc1cc(N)c(Cl)cc1C(=O)NCC1CN(Cc2ccc(F)cc2)CCO1 (stereo unspecified)	0.023	.	.	.	.	.
CCCN1Cc2cccc(C(=O)NC3CCCC3)c2C1=O	0.88	12*	3	16648*	1612	+
O=C(NCc1ccccc1)c1ccc(S(=O)(=O)C(F)F)cc1	-0.65	.	0	.	.	.
CCC1CCCCN1CC(=O)Nc1cc(C)nn1-c1nc(C)cc(C)n1 (stereo unspecified)	0.26	0.64	5	.	.	.
CCOC(=O)C(NC(=O)CC)(N1CCc2ccccc2C1)C(F)(F)F (stereo unspecified)	-1.7	.	-1	.	.	.
Cc1nc2ccccc2n1CC(=O)OCC(=O)NCCc1ccccc1	0.6	.	-2	.	.	.
Cc1cc(C)cc(Nc2ncc3c(n2)CC(c2ccco2)CC3=O)c1 (stereo unspecified)	1.9	4.7*	0	7924*	1512	+
SMILES	hDAT+cocaine	D1 allo mod	EphB4 ephrin blk	D1 PAM confirm	D1 no dopamine	Isoprot counter
O=C1NC(=S)SC1=C1CCCC1	-0.15	.	5	.	.	.
COc1ccc(OC)c(NC(=O)C(CC(=O)O)NCc2ccco2)c1 (stereo unspecified)	-0.85	-0.23	-3	.	.	.
Cc1oc(C(C)(C)C)cc1C(=O)Nc1cccc(C(=O)O)c1	0.92	.	-6	.	.	.
CCC(=O)Nc1cccc(NC(=O)c2cc3ccccc3o2)c1	.	5.1*	-4	3904*	1572	i
CCOC(=O)CNC(=O)C(CC(C)C)NC(=O)C1CCCCC1 (stereo unspecified)	-0.022	.	4	.	.	.
Cc1cccc(OCC(=O)N/N=C\c2cc3c(cc2[N+](=O)[O-])OCO3)c1C	-0.45	.	-1	.	.	.
N#Cc1ccc(-c2ccco2)nc1SCc1ccccc1	-0.62	3.1*	7	17912*	1576	i
CCOC(=O)c1c(C)cc(C)n2c1nc1ccccc12	0.094	.	9	.	.	.
NC(=O)[C@@H]1CC2(CC(c3cccc(NC(=O)[C@@H]4CCC(=O)N4)c3)=NO2)CN1C(=O)Cc1ccc([N+](=O)[O-])cc1 (stereo partly specified)	-0.98	.	.	.	.	.
COc1ccc(Nc2cc(C)nc(N3CCOCC3)n2)cc1	1.8	3.6*	-1	8656*	1964	+

Screening results from PubChem.
